Our source for the PBM binding z-score values is the supplement of paper PMC6555819.

What all share (test): PBM binding z-score (relative to random genomic background probes); higher = stronger binding; sequences stand for … in GC…GCGATTGACAGCGTAGAATGAAGG
Assay [1] relates to RARb homodimer (NR concentration 270 nM). In short, it runs like this: (§1)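 On custom Agilent 4×180K arrays, double-stranded probes with 34-nt variable regions carried direct-repeat seeds, single-nucleotide variants, half-site ablations or random human genomic background. Ligand-free nuclear receptor dimers were applied for 1 h, and binding was read with antibodies against each partner (one per run). Binding z-scores come from regression-normalized fluorescence, with the random background probes as reference.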

Assay [2] has as its system RARg:RXRa (NR concentration 270 nM, RXRa partner concentration 90 nM). In short, it runs like this:
as §1

In assay [3] the test system is RARg homodimer (NR concentration 270 nM). In short, it runs like this:
as §1

Assay [4] concerns RXRa DBDmut IVT, anti-RXR (DBD mutation: RXRa K156A/R161A, NR concentration 90 nM). In short, it runs like this:
as §1

Assay [5] concerns RXRa homodimer (NR concentration 180 nM). In short, it runs like this: as §1
For assay [6], the system named is THRa:RXRa (NR concentration 90 nM, RXRa partner concentration 90 nM). In short, it runs like this:
as §1

Assay [7] has as its system THRa homodimer (NR concentration 90 nM). In short, it runs like this: as §1
Assay [8] has as its system VDR homodimer (NR concentration 270 nM). In short, it runs like this:
as §1

Turning to GCTTGTAGATCAAGATTAAGAAAGACTAAGCTAA, the PBM binding z-score was -1.07 in assay [1]; -0.362 in assay [2]; -0.206 in assay [3]; -0.488 in assay [4]; -0.324 in assay [5]; -0.364 in assay [6]. The PBM binding z-score in assay [7] is -0.81; in assay [8] it was -0.356.
Turning to CGAACTAGGTCAAGGACAGAGAATCTCCGCACGC, the PBM binding z-score was 2.93 in assay [1]; 3.95 in assay [2]; 4.67 in assay [3]; 1.52 in assay [4]; 2.61 in assay [5]; 2.74 in assay [6]. Besides, the PBM binding z-score is 1.79 in assay [7] and 0.0808 in assay [8].
In the case of ATCTCTCGGTAACAAGTTCAGTGAAAGAGAGGAC, the PBM binding z-score in assay [1] was 1.84; in assay [2], 0.867; in assay [3], 1.2; in assay [4], 0.226; in assay [5], 0.539; in assay [6], 0.976. In addition, the figures for the PBM binding z-score in assay [7] and in assay [8] were 0.753 and 2.29, respectively.
With TAGCCTCGGTCATGGGCCAGTATACCACGCGAAC, the PBM binding z-score in assay [1] was 1.72; in assay [2], 1.72; in assay [3] it was 2.42; in assay [4] it was -1.4; in assay [5], 0.378; in assay [6], 0.05. In addition, the PBM binding z-score was -0.217 in assay [7] and -0.408 in assay [8].
TCTTGTCGATCAAGCAGGTTAAGAAAGCCTGAGT: the PBM binding z-score is 0.296 in assay [1]; -0.133 in assay [2]; -0.273 in assay [3]; 0.138 in assay [4]; 0.0791 in assay [5]; 0.127 in assay [6]. In addition, the PBM binding z-score in assay [7] was -0.374; in assay [8], -0.0959.
As to TCTGACAGGTGAAGGTAACTCAGGTACGCAGTCG, the PBM binding z-score was 0.819 in assay [1]; 0.644 in assay [2]; 0.639 in assay [3]; 0.827 in assay [4]; 0.901 in assay [5]; 1.5 in assay [6]. For the same sequence, the figures for the PBM binding z-score in assay [7] and in assay [8] were 0.158 and 0.222, respectively.
For ACTTACGGGGCAACGAGGTTATAGCACGCGTATA, the PBM binding z-score was 1.13 in assay [1]; 1.75 in assay [2]; 1.76 in assay [3]; 1.63 in assay [4]; 1.73 in assay [5]; 2.08 in assay [6]. In addition, the figures for the PBM binding z-score in assay [7] and in assay [8] were 0.279 and 1.72, respectively.
ATCTCTAGGTAAAGATAGTTCGGTGAATGCAAAT: the PBM binding z-score was -0.015 in assay [1]; 0.125 in assay [2]; 0.491 in assay [3]; 0.0249 in assay [4]; -0.171 in assay [5]; 0.322 in assay [6]. The results for the PBM binding z-score in assay [7] and in assay [8] were 0.197 and 0.151, respectively.
For the sequence CAAACAGGGTCAGCTAGGCCAGAGTAGGGACGGC, the PBM binding z-score in assay [1] came to 3.2; in assay [2] it was 4.72; in assay [3] it was 4.56; in assay [4], 1.83; in assay [5], 4.56; in assay [6], 2.94. Also, the results for the PBM binding z-score in assay [7] and in assay [8] were 0.733 and 1.44, respectively.
Regarding TGGCCTAGGTCATTCAGGGGCCAGTATAGAAAGC, the PBM binding z-score in assay [1] turned out to be 3.18; in assay [2], 6.37; in assay [3], 5.07; in assay [4], 1.39; in assay [5] it was 3.29; in assay [6], 3.47. For the same sequence, the PBM binding z-score in assay [7] was determined as 0.314; in assay [8], 1.37.
TCTTGTAGATCCGCAGGTTAAGAAAGCTGGCCAA: the PBM binding z-score in assay [1] is -0.00283; in assay [2] it was -0.252; in assay [3], -0.631; in assay [4], 0.638; in assay [5] it was 0.152; in assay [6] it was 0.0319. Further, the PBM binding z-score in assay [7] was -0.513; in assay [8], -0.38.
As for CCATACGGGTCACTCCAGGTTATAGCATCGGAGT, the PBM binding z-score in assay [1] stood at 2.96; in assay [2], 4.24; in assay [3], 3.85; in assay [4], 0.942; in assay [5] it was 4.03; in assay [6] it was 5.15. For the same sequence, the PBM binding z-score in assay [7] was determined as 0.591; in assay [8] it was 1.76.
As for CCGACTGGGCCATCAGGTCATTGATATCAACGTT, the PBM binding z-score in assay [1] was determined as 2.62; in assay [2], 2.06; in assay [3], 1.8; in assay [4], 0.194; in assay [5] it was 1.38; in assay [6], 3.17. Also, the PBM binding z-score in assay [7] was determined as 2.95; in assay [8], 1.67.
As for GCTATTAGTTGAAAGGGAAACCGAATGATTCTCG, the PBM binding z-score in assay [1] was -0.448; in assay [2], -0.0918; in assay [3], 0.0889; in assay [4], 0.797; in assay [5] it was -0.215; in assay [6] it was -0.127. The values for the PBM binding z-score in assay [7] and in assay [8] were -0.399 and 0.461, respectively.
